Hits are enriched below; roughly 6.7% of the tested compounds scored in any of these assays.
C diff HTS: C. difficile growth inhibitors, primary screen, HTS; growth activity, negative = inhibition, % at 16 µg/mL (by protocol); hit rate 0.25% among 86,000; Clostridium difficile clinical isolate growth, OD600, 24 h; active compounds read low;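 active = mean growth activity at or below -80% and every replicate also at or below -80%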
Tcruzi prolif: T. cruzi intracellular proliferation inhibitors, primary screen, cell-based, beta-gal Tulahuen parasites, NIH3T3 host, luminescence; inhibition, % at 8.34 µM; hit rate 5.9% among 77,000; T. cruzi beta-gal in NIH3T3, GalScreen luminescence, 90 h; AID 624255, 2012;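 active = mean inhibition above about 93%, with at least 55% of replicates each passing it, limit read from the data, passing the limit was not always enough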
Pf Dd2 growth: P. falciparum Dd2 growth inhibitors, primary screen, SYBR Green fluorescence, single dose replicates | hit rate 2.3% among 94,000 | 72 h; active compounds read low | activity change, % at 10 µM; in the data active = activity change below about -80%
Numbers stand for hits; i = inactive; nt = not tested or not shown.

SMILES | C diff HTS | Tcruzi prolif | Pf Dd2 growth
CCC(=O)N1CC2(C1)CN(Cc1ccc(Cl)cc1)[C@@H](CO)c1[nH]c3cc(OC)ccc3c12 | i | nt | -90
C[C@@H]1CN([C@H](C)CO)C(=O)c2cc(NC(=O)C3CC3)ccc2O[C@@H]1CN(C)CC1CCCCC1 | i | i | i
Cc1ccc(S(=O)(=O)N(C)C[C@@H]2Oc3c(NC(=O)CCCCCC(=O)Nc4ccccc4N)cccc3C(=O)N([C@H](C)CO)C[C@H]2C)cc1 | i | nt | i
C[C@@H]1CN([C@@H](C)CO)C(=O)c2cc(-c3ccc(C#N)cc3)cnc2O[C@@H]1CN(C)Cc1ccccn1 | i | i | i
COc1ccc(S(=O)(=O)N(C)C[C@@H]2OCCCC[C@@H](C)Oc3ccc(N(C)C)cc3C(=O)N([C@@H](C)CO)C[C@H]2C)cc1 | i | i | i
C[C@H](CO)N1C[C@H](C)[C@H](CN(C)S(=O)(=O)c2ccc(Cl)cc2)OCCCC[C@H](C)Oc2ccc(NS(=O)(=O)c3ccc(F)cc3)cc2C1=O | i | i | i
C[C@H](CO)N1C[C@H](C)[C@H](CN(C)Cc2ccccc2)Oc2c(NC(=O)c3cnccn3)cccc2C1=O | i | i | i
C[C@H]1CN([C@@H](C)CO)C(=O)c2cccc(NC(=O)Nc3ccc(C(F)(F)F)cc3)c2O[C@@H]1CN(C)Cc1ccc(C(F)(F)F)cc1 | i | i | i
C[C@@H]1CN([C@H](C)CO)S(=O)(=O)c2ccc(C#C[C@@H](C)O)cc2O[C@@H]1CN(C)Cc1ccncc1 | i | i | i
Cc1ccc(S(=O)(=O)N(C)C[C@H]2OCCCC[C@@H](C)Oc3ccc(NS(=O)(=O)c4cccs4)cc3C(=O)N([C@H](C)CO)C[C@@H]2C)cc1 | nt | i | i
O=C(C[C@@H]1CC[C@@H]2[C@H](COC[C@H](O)CN2Cc2cc(F)cc(F)c2)O1)NC1CCC1 | i | i | i
COc1ccc(NC(=O)N(C)C[C@@H]2Oc3ccc(NC(=O)Nc4ccc(F)cc4)cc3CC(=O)N([C@@H](C)CO)C[C@@H]2C)cc1 | i | i | i
C[C@@H]1CCCCO[C@@H](CN(C)C(=O)Nc2ccc3c(c2)OCO3)[C@@H](C)CN([C@@H](C)CO)C(=O)c2cc(NC(=O)Nc3ccc(F)cc3)ccc2O1 | i | i | -82.8
C[C@@H]1CN([C@@H](C)CO)C(=O)c2cc(NC(=O)Nc3cccc4ccccc34)ccc2O[C@@H](C)CCCCO[C@@H]1CN(C)C(=O)C1CCCCC1 | i | i | -88
COc1ccc(CN2C[C@H](C)[C@@H](OC)CN(C)C(=O)c3cc(NC(=O)c4nc5ccccc5s4)ccc3OC[C@@H]2C)cc1 | nt | nt | -85
C[C@@H]1CN([C@@H](C)CO)C(=O)c2cc(NC(=O)C3CCCCC3)ccc2O[C@@H](C)CCCCO[C@@H]1CN(C)C(=O)Nc1cccc2ccccc12 | i | i | -89.2
COc1ccc(-c2ccc3c(c2)O[C@@H](CN(C)C(=O)c2ccccc2F)[C@@H](C)CN([C@H](C)CO)S3(=O)=O)cc1 | i | i | i
Cc1ccccc1S(=O)(=O)N1[C@H](CO)[C@@H](c2ccc(C#CC3CCCCC3)cc2)[C@@H]1C#N | i | i | -83
C[C@@H]1CCCCO[C@@H](CN(C)CC2CC2)[C@@H](C)CN([C@H](C)CO)C(=O)c2cc(NC(=O)Nc3ccc(F)cc3)ccc2O1 | i | i | i
COc1ccc(-c2ccccc2[C@H]2[C@@H](C#N)N(C(=O)C3CCCC3)[C@@H]2CO)cc1 | i | nt | -97.6
O=C(C[C@@H]1C[C@H]2c3cc(NC(=O)Nc4ccccc4)ccc3O[C@H]2[C@@H](CO)O1)NCC(F)(F)F | i | i | i
COc1cccc(NC(=O)N(C)C[C@H]2OCc3ccccc3-c3c(n(C)c4ccccc34)C(=O)N([C@H](C)CO)C[C@H]2C)c1 | i | nt | i
Cc1ccccc1S(=O)(=O)N1[C@H](CO)[C@@H](c2ccc(C#CC3CC3)cc2)[C@@H]1C#N | i | i | -87
CO[C@@H](CN(C)S(=O)(=O)c1ccc(Cl)cc1)[C@H](C)CN([C@@H](C)CO)S(=O)(=O)c1cccc(Cl)c1 | nt | i | i
C[C@@H]1CN([C@H](C)CO)S(=O)(=O)c2ccc(Br)cc2O[C@@H]1CN(C)S(=O)(=O)c1ccc(F)cc1 | nt | i | i
CO[C@H]1CN(C)C(=O)c2ccc(NC(C)=O)cc2OC[C@H](C)N(Cc2ccccc2C(=O)O)C[C@H]1C | i | i | i

Bioassay records from PubChem BioAssay.
